# In PubChem BioAssay (NCATS):
# Inconclusive results are not listed. Entries that show only a call come without a potency. Activity calls are given as the source filed them. Calls follow the shape of the dose curve; as a rule, active = well fitted curve in the direction sought with a large enough effect; inconclusive = small, poorly fitted or top-dose-only effect, or another doubt; inactive = no such curve, though single readings can be large; an effect the other way counts as inactive or inconclusive.
# Key:
# [1] = Quantitative High-Throughput drug screen in 47 multiple myeloma cell lines against the NCATS MIPE library collection: JIM1_ECACC cell viability assay (AID 1918964; also: potency is read from the fitted curve at half-maximal effect)
# Outline: (§1)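 Primary qHTS used for cherry-picking: cells at 500/well, library compounds for 48 h (37C, 5% CO2), luminescent ATP assay.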
# [2] = Quantitative High-Throughput drug screen in 47 multiple myeloma cell lines against the NCATS MIPE library collection: INA6_PLB cell viability assay (AID 1918965; also: nearly all actives have a fitted effect of over 55% in size; also: potency is read from the fitted curve at half-maximal effect)
# Outline: (§2)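 Viability readout: CellTiter-Glo luminescence following 5 min room-temperature incubation with reagent. Prior exposure: 48 h, 37C, humidified 5% CO2, 500 cells per well.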
# [3] = Quantitative High-Throughput drug screen in 47 multiple myeloma cell lines against the NCATS MIPE library collection: H1112_PLB cell viability assay (AID 1918967; also: nearly all actives have a fitted effect of over 30% in size; also: potency is read from the fitted curve at half-maximal effect)
# Outline: as §1
# [4] = Quantitative High-Throughput drug screen in 47 multiple myeloma cell lines against the NCATS MIPE library collection: Karpas25_ECACC cell viability assay (AID 1918968; also: nearly all actives have a fitted effect of over 35% in size; also: potency is read from the fitted curve at half-maximal effect)
# Outline: as §1
# [5] = Quantitative High-Throughput drug screen in 47 multiple myeloma cell lines against the NCATS MIPE library collection: KMS27_JCRB cell viability assay (AID 1918970); also: nearly all actives have a fitted effect of over 30% in size; also: potency is read from the fitted curve at half-maximal effect
# Outline: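 Myeloma cells (500 per well) were exposed to MIPE 4.0 compounds for 48 h at 37 °C, 5% CO2; viability was read as ATP luminescence with CellTiter-Glo, normalized to DMSO-only (100%) and media-only (0%) wells.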
# [6] = Quantitative High-Throughput drug screen in 47 multiple myeloma cell lines against the NCATS MIPE library collection: KMS12PE_JCRB cell viability assay (AID 1918972); also: nearly all actives have a fitted effect of over 30% in size; also: potency is read from the fitted curve at half-maximal effect
# Outline: as §2
# [7] = Quantitative High-Throughput drug screen in 47 multiple myeloma cell lines against the NCATS MIPE library collection: KMS21BM_JCRB cell viability assay (AID 1918974); conditions: ATP luminescence, 48 h; viability: at 45.8 µM (top of the series) unless noted; also: potency is read from the fitted curve at half-maximal effect
# Outline: as §1
# [8] = Quantitative High-Throughput drug screen in 47 multiple myeloma cell lines against the NCATS MIPE library collection: MOLP8_DSMZ cell viability assay (AID 1918977); also: nearly all actives have a fitted effect of over 45% in size; also: potency is read from the fitted curve at half-maximal effect
# Outline: (§3)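 Cells were exposed to library compounds for 48 hours, after which ATP was measured by CellTiter-Glo. Signal was taken as median relative luminescence units.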
# [9] = Quantitative High-Throughput drug screen in 47 multiple myeloma cell lines against the NCATS MIPE library collection: NCIH929_DSMZ cell viability assay (AID 1918978); also: nearly all actives have a fitted effect of over 35% in size; also: potency is read from the fitted curve at half-maximal effect
# Outline: as §3
# [10] = Quantitative High-Throughput drug screen in 47 multiple myeloma cell lines against the NCATS MIPE library collection: MM1R_ATCC cell viability assay (AID 1918981); also: nearly all actives have a fitted effect of over 35% in size; also: potency is read from the fitted curve at half-maximal effect
# Outline: as §3
# [11] = Quantitative High-Throughput drug screen in 47 multiple myeloma cell lines against the NCATS MIPE library collection: LP1_DSMZ cell viability assay (AID 1918982); also: nearly all actives have a fitted effect of over 35% in size
# Outline: as §3
# [12] = Quantitative High-Throughput drug screen in 47 multiple myeloma cell lines against the NCATS MIPE library collection: L363_DSMZ cell viability assay (AID 1918984); also: nearly all actives have a fitted effect of over 40% in size; also: potency is read from the fitted curve at half-maximal effect
# Outline: as §3
# [13] = Quantitative High-Throughput drug screen in 47 multiple myeloma cell lines against the NCATS MIPE library collection: KMS26_JCRB cell viability assay (AID 1918975); also: nearly all actives have a fitted effect of over 45% in size; also: potency is read from the fitted curve at half-maximal effect
# Outline: (§4)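 Luminescent ATP measurement with CellTiter-Glo gives viability, scaled between DMSO-only wells (100%) and media-only wells (0%). Cells, 500 per well, faced library compounds for 48 hours at 37C.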
# [14] = Quantitative High-Throughput drug screen in 47 multiple myeloma cell lines against the NCATS MIPE library collection: OCIMY1_PLB cell viability assay (AID 1918979); also: nearly all actives have a fitted effect of over 35% in size; also: potency is read from the fitted curve at half-maximal effect
# Outline: as §3
# [15] = Quantitative High-Throughput drug screen in 47 multiple myeloma cell lines against the NCATS MIPE library collection: KMS28PE_JCRB cell viability assay (AID 1918983); also: nearly all actives have a fitted effect of over 35% in size; also: potency is read from the fitted curve at half-maximal effect
# Outline: as §3
# [16] = Quantitative High-Throughput drug screen in 47 multiple myeloma cell lines against the NCATS MIPE library collection: MM1S_ATCC cell viability assay (AID 1918980); also: nearly all actives have a fitted effect of over 45% in size; also: potency is read from the fitted curve at half-maximal effect
# Outline: as §3
# [17] = Quantitative High-Throughput drug screen in 47 multiple myeloma cell lines against the NCATS MIPE library collection: JJN3_DSMZ cell viability assay (AID 1918966; also: nearly all actives have a fitted effect of over 50% in size; also: potency is read from the fitted curve at half-maximal effect)
# Outline: as §1
# [18] = Quantitative High-Throughput drug screen in 47 multiple myeloma cell lines against the NCATS MIPE library collection: KMS20_JCRB cell viability assay (AID 1918973); also: nearly all actives have a fitted effect of over 45% in size
# Outline: as §1
# [19] = Quantitative High-Throughput drug screen in 47 multiple myeloma cell lines against the NCATS MIPE library collection: MMM1_PLB cell viability assay (AID 1918976)
# Outline: as §3
# [20] = Quantitative High-Throughput drug screen in 47 multiple myeloma cell lines against the NCATS MIPE library collection: KMS12BM_JCRB cell viability assay (AID 1918971); also: nearly all actives have a fitted effect of over 35% in size; also: potency is read from the fitted curve at half-maximal effect
# Outline: as §4
smiles,measurement,setting,value
O=NN(CCCl)C(=O)NCCCl,Potency,[1],inactive
same,Potency,[2],inactive
same,Potency,[3],inactive
same,Potency,[4],inactive
same,Potency,[5],inactive
same,Potency,[6],inactive
same,Potency,[7],inactive
same,Potency,[8],inactive
same,Potency,[9],inactive
same,Potency,[10],inactive
same,Potency,[11],inactive
same,Potency,[12],inactive
OC(CCN1CCCCC1)(c1ccccc1)C1CC2C=CC1C2 (stereo unspecified),Potency,[1],inactive
same,Potency,[3],inactive
same,Potency,[4],inactive
same,Potency,[5],inactive
same,Potency,[6],inactive
same,Potency,[13],inactive
same,Potency,[8],inactive
same,Potency,[9],inactive
same,Potency,[14],inactive
same,Potency,[11],inactive
same,Potency,[15],inactive
CCC(C)(C)C(=O)O[C@H]1C[C@@H](C)C=C2C=C[C@H](C)[C@H](CC[C@@H]3C[C@@H](O)CC(=O)O3)[C@H]21,Potency,[1],7.43 µM (active)
same,Potency,[2],14.8 µM (active)
same,Potency,[3],18.7 µM (active)
same,Potency,[4],18.7 µM (active)
same,Potency,[5],6.62 µM (active)
same,Potency,[6],5.9 µM (active)
same,Potency,[8],13.2 µM (active)
same,Potency,[9],13.2 µM (active)
same,Potency,[14],inactive
same,Potency,[16],16.6 µM (active)
same,Potency,[12],13.2 µM (active)
CCN(CC)CCCC(C)Nc1ccnc2cc(Cl)ccc12 (stereo unspecified),Potency,[1],inactive
same,Potency,[17],inactive
same,Potency,[3],inactive
same,Potency,[6],1.66 µM (active)
same,Potency,[13],inactive
same,Potency,[8],inactive
same,Potency,[9],inactive
same,Potency,[10],inactive
same,Potency,[11],inactive
same,Potency,[15],inactive
same,Potency,[12],0.935 µM (active)
CC(c1cc2ccccc2s1)N(O)C(N)=O (stereo unspecified),Potency,[1],inactive
same,Potency,[2],inactive
same,Potency,[3],inactive
same,Potency,[4],inactive
same,Potency,[5],inactive
same,Potency,[6],inactive
same,Potency,[18],inactive
same,Potency,[13],inactive
same,Potency,[8],inactive
same,Potency,[9],inactive
same,Potency,[14],inactive
same,Potency,[16],inactive
same,Potency,[10],inactive
same,Potency,[11],inactive
same,Potency,[15],inactive
N[C@@H]1CONC1=O,Potency,[1],inactive
same,Potency,[2],inactive
same,Potency,[3],inactive
same,Potency,[4],inactive
same,Potency,[5],inactive
same,Potency,[6],inactive
same,Potency,[13],inactive
same,Potency,[9],inactive
same,Potency,[16],inactive
same,Potency,[10],inactive
same,Potency,[11],inactive
same,Potency,[12],inactive
Cc1cc2c(F)c(Oc3ncnn4cc(OC[C@@H](C)O)c(C)c34)ccc2[nH]1,Potency,[1],inactive
same,Potency,[2],18.7 µM (active)
same,Potency,[6],inactive
same,Potency,[19],2.09 µM (active)
same,Potency,[9],18.7 µM (active)
same,Potency,[14],inactive
same,Potency,[16],16.6 µM (active)
same,Potency,[15],20.9 µM (active)
OCCC#Cc1nc(-c2ccc(F)cc2)c(-c2ccncc2)n1CCCc1ccccc1,Potency,[1],13.2 µM (active)
same,Potency,[2],26.4 µM (active)
same,Potency,[3],5.9 µM (active)
same,Potency,[4],16.6 µM (active)
same,Potency,[5],23.5 µM (active)
same,Potency,[6],18.7 µM (active)
same,Potency,[8],inactive
same,Potency,[9],8.33 µM (active)
same,Potency,[10],inactive
same,Potency,[15],inactive
same,Potency,[12],5.26 µM (active)
Cc1c(CN2CCN(C(=O)C(C)C)CC2)sc2c(N3CCOCC3)nc(-c3cnc(N)nc3)nc12,Potency,[1],0.0132 µM (active)
same,Potency,[2],0.235 µM (active)
same,Potency,[17],0.209 µM (active)
same,Potency,[4],0.059 µM (active)
same,Potency,[5],0.0187 µM (active)
same,Potency,[6],0.296 µM (active)
same,Potency,[7],0.526 µM (active)
same,Potency,[13],0.264 µM (active)
same,Potency,[8],0.0372 µM (active)
same,Potency,[9],0.0166 µM (active)
same,Potency,[16],0.132 µM (active)
same,Potency,[10],0.0469 µM (active)
same,Potency,[15],0.0662 µM (active)
same,Potency,[12],0.0209 µM (active)
CC(=O)NC(C)c1ccc(Oc2ccc(OC(C)C)cc2)cc1 (stereo unspecified),Potency,[1],inactive
same,Potency,[17],16.6 µM (active)
same,Potency,[3],2.96 µM (active)
same,Potency,[4],3.72 µM (active)
same,Potency,[20],13.2 µM (active)
same,Potency,[6],5.9 µM (active)
same,Potency,[8],18.7 µM (active)
same,Potency,[9],10.5 µM (active)
same,Potency,[14],14.8 µM (active)
same,Potency,[15],18.7 µM (active)
CS(=O)(=O)c1ccc(C(=O)Nc2ccc(Cl)c(-c3ccccn3)c2)c(Cl)c1,Potency,[1],inactive
same,Potency,[2],4.18 µM (active)
same,Potency,[17],inactive
same,Potency,[4],9.35 µM (active)
same,Potency,[13],inactive
same,Potency,[8],inactive
same,Potency,[9],2.96 µM (active)
same,Potency,[10],inactive
same,Potency,[11],inactive
same,Potency,[15],inactive
same,Potency,[12],inactive
Oc1cccc(-c2nc(N3CCOCC3)c3oc4ncccc4c3n2)c1,Potency,[1],0.0121 µM (active)
same,Potency,[2],0.215 µM (active)
same,Potency,[3],9.59 µM (active)
same,Potency,[4],0.054 µM (active)
same,Potency,[6],0.121 µM (active)
same,viability,[7],37.2% [at 92.2 µM] (active)
same,Potency,[13],0.215 µM (active)
same,Potency,[8],0.0152 µM (active)
same,Potency,[9],0.0191 µM (active)
same,Potency,[16],0.0679 µM (active)
same,Potency,[10],0.0679 µM (active)
same,Potency,[15],0.0762 µM (active)
COCC(=O)NCC=Cc1ccc2ncnc(Nc3ccc(Oc4ccc(C)nc4)c(C)c3)c2c1,Potency,[1],16.6 µM (active)
same,Potency,[2],10.5 µM (active)
same,Potency,[4],6.62 µM (active)
same,Potency,[6],16.6 µM (active)
same,Potency,[9],20.9 µM (active)
same,Potency,[16],26.4 µM (active)
same,Potency,[12],14.8 µM (active)
Cc1[nH]c(=O)c(C#N)cc1-c1ccc2nccn2c1,Potency,[1],inactive
same,Potency,[17],inactive
same,Potency,[3],inactive
same,Potency,[4],inactive
same,Potency,[6],inactive
same,Potency,[13],inactive
same,Potency,[9],inactive
same,Potency,[15],inactive
CCCc1nc2c(C)cc(-c3nc4ccccc4n3C)cc2n1Cc1ccc(-c2ccccc2C(=O)O)cc1,Potency,[1],0.0026 µM (active)
same,Potency,[3],inactive
same,Potency,[4],inactive
same,Potency,[5],4.18 µM (active)
same,Potency,[20],inactive
same,Potency,[8],inactive
same,Potency,[9],inactive
same,Potency,[14],inactive
same,Potency,[16],26.4 µM (active)
same,Potency,[10],inactive
same,Potency,[11],inactive
same,Potency,[15],inactive
COc1cc(F)c(F)c(Nc2ccc(I)cc2F)c1NS(=O)(=O)C1(C[C@H](O)CO)CC1,Potency,[1],16.6 µM (active)
same,Potency,[2],inactive
same,Potency,[3],14.8 µM (active)
same,Potency,[4],20.9 µM (active)
same,Potency,[5],16.6 µM (active)
same,Potency,[6],16.6 µM (active)
same,Potency,[13],13.2 µM (active)
same,Potency,[9],18.7 µM (active)
same,Potency,[16],16.6 µM (active)
same,Potency,[10],10.5 µM (active)
same,Potency,[15],5.26 µM (active)
